# Compound activity as filed in PubChem BioAssay.
# KB-3-1 tox: KB-3-1 parental cell cytotoxicity; KB-3-1 viability, CellTiter-Glo ATP luminescence, 72 h; AID 1347075; Potency, µM (doses to about 46.1 µM), hits mostly cytotoxic; hit rate 1.4% among 400,000; note: % is set by controls: 0 for no effect and ±100 for the full control effect; nearly all actives have a fitted effect of over 60% in size
#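 72 h, 37 °C compound treatment of KB-3-1 parental cells; CellTiter-Glo added, 10 min, luminescence read. Data corrected against DMSO-only plates and normalized before curve fitting.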
# MCF10A rereplic: inducers of DNA re-replication in MCF 10A breast cells. MCF 10A DNA re-replication, Hoechst nuclear intensity, 48 h. Potency, µM (doses to about 46.1 µM), for the others: at the highest dose activity, positive = re-replication, actives largely listed as activators. hit rate 2.9% among 350,000; note: % of control where 0% means no effect; nearly all actives have a fitted effect of over 50% in size
# KB-V1 cytotox: KB-V1 MDR subline cytotoxicity | KB-V1 MDR cells viability, CellTiter-Glo, 72 h | Potency, µM (doses to about 46.1 µM), actives largely listed as cytotoxic | hit rate 3.4% among 400,000 | AID 1347076; note: % is set by controls: 0 for no effect and ±100 for the full control effect; nearly all actives have a fitted effect of over 60% in size
#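 Cytotoxicity toward P-gp-expressing KB-V1 cells was determined as loss of CellTiter-Glo luminescence after 72 h at 37 degrees C. Compounds were tested in quantitative HTS format across a concentration range, with curves fitted to normalized data.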
# HT1080 IDH1KD tx: toxicity to HT-1080 IDH1 knockdown cells (counter line); HT-1080 IDH1 knockdown viability, ATP luminescence, 48 h; Potency, µM (highest dose often 46.1 µM), without a hit: at the highest dose activity, negative = toxicity, most hits filed as cytotoxic; hit rate 2% among 360,000;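 note: 0% = DMSO wells and -100% = cell-free medium wells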
#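 IDH1KD HT-1080 cells, 750/well, RPMI + 5% FBS; compound pinned after 2 h settling; 48 h, 37 °C; CellTiter-Glo luminescence; % activity normalised to DMSO and no-cell wells; curves fitted, classed by r2 and efficacy.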
# HT1080-NT tox: kills 2HG-producing HT-1080-NT fibrosarcoma cells; Potency, µM (highest dose often 46.1 µM), for the others: at the highest dose activity, negative = less viability, most hits filed as cytotoxic; HT-1080-NT fibrosarcoma viability, CellTiter-Glo ATP luminescence, 48 h; hit rate 1.6% among 360,000;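 note: NT is the 2HG producing partner of a matched IDH1 knockdown line; 0% = DMSO-treated cells and -100% = media-only wells without cells; nearly all actives have a fitted effect of over 55% in size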
#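 Viability by CellTiter-Glo luminescence after 48 h compound exposure at 37C of HT-1080-NT cells (750/well, RPMI, 5% FBS). % activity scaled between DMSO wells and medium-only wells, then curve-fitted and categorized by curve class.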
# SW480 rerep: inducers of DNA re-replication in SW480 colon cancer cells; SW480 DNA re-replication, Hoechst DNA content imaging, 48 h; Potency, µM (series often up to 46.1 µM), for inactives: top-dose re-replication activation, most hits filed as activators; hit rate 1.8% among 340,000; AID 624297; note: % of control where 0% means no effect; nearly all actives have a fitted effect of over 55% in size
#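 Image-based DNA-content assay: after two days of treatment, nuclei were labelled with the DNA dye Hoechst and imaged, and hits were compounds raising the count of nuclei showing high fluorescence intensity.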
# * = called active by the depositor; i = inactive; ? = inconclusive; · = not tested or not shown; [ ] = remark or other dose. The list is not random: actives were taken first. Their share in the collection is about 7.9%. Calls come from the whole dose curve; as a rule, active = well fitted curve in the direction sought with a large enough effect; inconclusive = small, poorly fitted or top-dose-only effect, or another doubt; inactive = no such curve, though single readings can be large; an effect the other way counts as inactive or inconclusive. Potency is the fitted concentration of half-maximal effect.
SMILES,KB-3-1 tox,MCF10A rereplic,KB-V1 cytotox,HT1080 IDH1KD tx,HT1080-NT tox,SW480 rerep
CS(=O)(=O)N(CC(=O)Nc1ccccc1-c1ccccc1)c1ccccc1,i,?,i,-1%,-14%,-1%
O=c1c2ccccc2oc2cc(C#CC3(O)CCCCC3)ccc12,i,21µM*,i,-1%,31%,3%
Cc1ccc(CCNC(=O)c2ccc3c(Cl)c4c(nc3c2)CCCC4)cc1,i,·,i,·,·,·
CCN(C(=O)Cn1c(=O)n(CC2CCC(C(=O)NC)CC2)c(=O)c2sccc21)c1ccccc1 (centres undefined),i,·,i,·,·,·
Cc1ccccc1-n1ncc2c(SCC(=O)NCc3cccs3)ncnc21,5.2µM*,13µM*,7.3µM*,21µM*,?,21µM*
Cc1ccc(S(=O)(=O)NC[C@H]2O[C@@H](n3ccc(N)nc3=O)[C@H](O)[C@@H]2O)s1,i,·,i,1%,0%,·
Fc1ccc(NC(=S)N2CCn3cccc3C2c2cccnc2)cc1 (centres undefined),i,0%,i,-6%,0%,-3%
COc1ccccc1NC(=O)Cc1noc(CSc2nnc(C)n2C)n1,i,0.65µM*,i,1%,8%,2%
O=C1c2cccc3c([N+](=O)[O-])ccc(c23)C(=O)N1c1ccccn1,i,4.1µM*,?,?,26µM*,12µM*
O=C(NCc1ccco1)c1ccccc1NS(=O)(=O)c1ccc(Cl)s1,i,21%,i,?,?,-9%[9.22 µM]
COC(=O)C1=C(C)N(Cc2ccc(C)cc2)C(=O)/C1=C\c1ccc(O)c(OC)c1,i,?,?,?,?,1%
O=C(Cn1c(=O)n(Cc2ccc(C(=O)NCc3ccccc3Cl)cc2)c(=O)c2ccccc21)Nc1ccc(F)c(Cl)c1,i,·,i,·,·,·
Cc1ccc(/C=C/c2ccc(=O)n(Cc3ccccc3Cl)n2)cc1,?,?,21µM*,-1%[9.24 µM],?,-5%
Cc1[nH]c2ccccc2c1C(c1c[nH]c2ccccc12)c1c(C)[nH]c2ccccc12,i,·,i,·,·,·
N/C(=N/OC(=O)c1ccccc1Cl)c1ncc([N+](=O)[O-])s1,23µM*,?,?,18µM*,29µM*,?
CCOC(=O)c1cccc(NC(=O)Cc2ccc(NC(=O)N3CCCCc4ccccc43)cc2)c1,i,·,i,·,·,·
CN1CCC(OC(=O)Cc2ccc(Cl)cc2)CC1,i,-2%,?,7%,11%,15µM*
COc1ccc(-c2cc(C(F)(F)F)nc(SCC(=O)N3CCCCC3)n2)cc1OC,i,·,?,·,·,·
CCN(CC)C(=O)CSc1nc2cc3c(cc2c(=O)n1Cc1ccc(OC)cc1)OCO3,i,5%,i,-17%,?,4%
CCOc1ccccc1CNC(=O)CSc1n[nH]c(-c2ccccc2Cl)n1,i,·,i,·,·,·
Cc1onc(-c2ccccc2)c1C(=O)Nc1sccc1C#N,i,7%,i,-23%,-21%,1%
COc1cccc(CNC(=O)CCCn2nc(C)c3sc4ccccc4c3c2=O)c1,i,·,i,·,·,·
CCOC(=O)Cc1csc(/N=C/c2c(O)n(-c3ccc(C)c(C)c3)c(=O)c3ccccc23)n1,?,?,10µM*,22%,6%,0%
CCOc1c(Cl)cc(CNC(C)(C)CC(C)(C)C)cc1OC,?,8.2µM*,?,?,?,4%
Cc1c(C(=O)NCc2ccccc2C(F)(F)F)sc(=O)n1Cc1ccc(S(=O)(=O)N(C)C)cc1,?,·,8.2µM*,-24%,-10%,·
COc1cc(C=C2CCCC(=Cc3ccc(OCC4CO4)c(OC)c3)C2=O)ccc1OCC1CO1 (centres undefined),?,·,?,?,16µM*,·
